This passage reports binding signal results from article PMC4081100, “A DNA-binding-site landscape and regulatory network analysis for NAC transcription factors in Arabidopsis thaliana”.

What all share (assay): universal protein binding microarray (PBM); transcription factors of Arabidopsis thaliana; high values mean tight binding
One assay has as its target T1, GST-ANAC092(1-176) (Arabidopsis thaliana, UniProt Q9FKA0 1-176).
T1 sequence: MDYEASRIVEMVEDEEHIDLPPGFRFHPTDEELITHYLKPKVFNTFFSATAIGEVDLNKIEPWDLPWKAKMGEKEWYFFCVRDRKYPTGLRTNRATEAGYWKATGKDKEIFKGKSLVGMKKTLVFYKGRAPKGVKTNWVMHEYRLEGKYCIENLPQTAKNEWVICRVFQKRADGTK
The conditions noted are these: protein: recombinant; tags: GST; chain copies: 2; dsDNA, one strand shown. In outline: (§1)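 Protein amounts were determined by A280 or anti-GST western blot after glutathione–Sepharose 4B purification of GST-tagged proteins induced in cells, with zinc acetate included for zinc-finger proteins. Duplicate runs at 200 to 500 nM final were done on custom all-10-mer Agilent 4 × 180K arrays made double-stranded by primer extension. The normalised enrichment score (E-score) over gapped and ungapped 8-mers is the measure of binding.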

For a further assay, the target named is GST-NTL6(1-168) (Arabidopsis thaliana, UniProt Q9SCK6 1-168). As to conditions: protein: recombinant; tags: GST; chain copies: 2; dsDNA, one strand shown. The procedure, abridged:
as §1

The target in another assay is T2, GST-ANAC019 NAC domain (Arabidopsis thaliana, UniProt Q9C932 14-162).
T2 sequence: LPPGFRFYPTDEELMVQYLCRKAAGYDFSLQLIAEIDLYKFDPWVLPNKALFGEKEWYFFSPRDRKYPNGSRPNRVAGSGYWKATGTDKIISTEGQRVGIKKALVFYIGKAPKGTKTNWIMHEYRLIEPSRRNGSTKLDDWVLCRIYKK
The conditions noted are these: protein: recombinant; tags: GST; chain copies: 2; dsDNA, one strand shown. In outline: as §1

A further assay has as its target T3, GST-ANAC055(1-171) (Arabidopsis thaliana, UniProt Q9LDY8 1-171).
T3 sequence: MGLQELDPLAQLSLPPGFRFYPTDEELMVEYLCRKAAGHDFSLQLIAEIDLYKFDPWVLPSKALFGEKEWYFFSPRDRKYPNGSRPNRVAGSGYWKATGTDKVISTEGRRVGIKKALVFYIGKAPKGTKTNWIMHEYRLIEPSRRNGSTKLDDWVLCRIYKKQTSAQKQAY
As to conditions: protein: recombinant; tags: GST; chain copies: 2; dsDNA, one strand shown. In outline: as §1

The target of a further assay is T4, GST-ATAF1 NAC domain (Arabidopsis thaliana, UniProt Q39013 7-158).
T4 sequence: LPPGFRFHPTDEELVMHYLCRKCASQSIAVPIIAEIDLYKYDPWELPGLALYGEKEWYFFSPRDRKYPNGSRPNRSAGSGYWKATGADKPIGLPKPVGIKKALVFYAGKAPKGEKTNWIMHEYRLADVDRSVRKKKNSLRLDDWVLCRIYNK
The conditions noted are these: protein: recombinant; tags: GST; chain copies: 2; dsDNA, one strand shown. The procedure, abridged: as §1

Assay [1] concerns the target T5, GST-ANAC092(1-285) full length (Arabidopsis thaliana, UniProt Q9FKA0 1-285).
T5 sequence: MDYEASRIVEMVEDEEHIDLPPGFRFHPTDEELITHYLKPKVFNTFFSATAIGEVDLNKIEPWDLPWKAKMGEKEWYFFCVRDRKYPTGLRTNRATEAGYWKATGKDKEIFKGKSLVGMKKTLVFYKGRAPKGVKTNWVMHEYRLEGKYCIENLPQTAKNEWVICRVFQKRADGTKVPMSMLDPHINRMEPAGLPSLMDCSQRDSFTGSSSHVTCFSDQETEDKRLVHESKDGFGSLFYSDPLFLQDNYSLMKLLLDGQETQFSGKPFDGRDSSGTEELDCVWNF
As to conditions: protein: recombinant; tags: GST; chain copies: 2; dsDNA, one strand shown. The procedure, abridged:
as §1

A further assay concerns the target T6, GST-NAP(1-166) (Arabidopsis thaliana, UniProt O49255 1-166).
T6 sequence: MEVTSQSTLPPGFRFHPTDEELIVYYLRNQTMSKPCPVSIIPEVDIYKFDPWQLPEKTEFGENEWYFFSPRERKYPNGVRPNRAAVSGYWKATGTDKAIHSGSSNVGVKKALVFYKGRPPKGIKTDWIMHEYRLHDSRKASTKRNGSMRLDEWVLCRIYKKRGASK
The conditions noted are these: protein: recombinant; tags: GST; chain copies: 2; dsDNA, one strand shown. The procedure, abridged:
as §1

In another assay the target is T7, GST-NST2(1-184) (Arabidopsis thaliana, UniProt Q9M274 1-184).
T7 sequence: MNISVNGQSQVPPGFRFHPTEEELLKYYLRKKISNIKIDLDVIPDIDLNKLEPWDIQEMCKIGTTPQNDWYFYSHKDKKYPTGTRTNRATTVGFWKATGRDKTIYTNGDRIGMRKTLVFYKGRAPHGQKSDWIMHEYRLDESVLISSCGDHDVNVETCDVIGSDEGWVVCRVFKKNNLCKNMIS
As to conditions: protein: recombinant; tags: GST; chain copies: 2; dsDNA, one strand shown. In outline: as §1

The next assay deals with T8, GST-NTL8 NAC domain (Arabidopsis thaliana, UniProt Q9XIN7 14-156).
T8 sequence: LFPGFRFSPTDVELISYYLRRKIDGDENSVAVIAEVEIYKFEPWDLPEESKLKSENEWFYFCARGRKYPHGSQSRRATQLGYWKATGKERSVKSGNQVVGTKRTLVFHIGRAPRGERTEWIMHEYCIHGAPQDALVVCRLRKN
As to conditions: protein: recombinant; tags: GST; chain copies: 2; dsDNA, one strand shown. In outline:
as §1

The next assay addresses T9, GST-SND1(1-203) (Arabidopsis thaliana, UniProt Q9LPI7 1-203).
T9 sequence: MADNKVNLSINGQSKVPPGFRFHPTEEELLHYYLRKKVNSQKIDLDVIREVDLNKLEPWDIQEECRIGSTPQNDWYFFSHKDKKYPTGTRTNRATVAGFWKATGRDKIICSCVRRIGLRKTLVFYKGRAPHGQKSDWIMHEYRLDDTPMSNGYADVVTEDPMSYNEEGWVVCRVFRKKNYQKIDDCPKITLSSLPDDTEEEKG
The conditions noted are these: protein: recombinant; tags: GST; chain copies: 2; dsDNA, one strand shown. In outline:
as §1

For a further assay, the target named is T10, GST-VND3 NAC domain (Arabidopsis thaliana, UniProt Q9FH59 12-162).
T10 sequence: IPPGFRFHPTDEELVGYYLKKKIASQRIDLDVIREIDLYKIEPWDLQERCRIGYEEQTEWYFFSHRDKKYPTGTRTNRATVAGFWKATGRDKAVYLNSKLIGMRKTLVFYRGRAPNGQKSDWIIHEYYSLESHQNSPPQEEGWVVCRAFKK
The conditions noted are these: protein: recombinant; tags: GST; chain copies: 2; dsDNA, one strand shown. The procedure, abridged: as §1

In the next assay the target is T11, GST-VND7 NAC domain (Arabidopsis thaliana, UniProt Q9C8W9 9-158).
T11 sequence: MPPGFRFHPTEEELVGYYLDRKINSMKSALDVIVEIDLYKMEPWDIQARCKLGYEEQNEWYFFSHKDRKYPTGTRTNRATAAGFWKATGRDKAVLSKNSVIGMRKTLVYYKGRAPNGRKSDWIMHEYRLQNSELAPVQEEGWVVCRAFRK
The conditions noted are these: protein: recombinant; tags: GST; chain copies: 2; dsDNA, one strand shown. The procedure, abridged:
as §1

For a further assay, the target named is GST-WRKY1(266-371) (Arabidopsis thaliana, UniProt Q9SI37 266-371). The conditions noted are these: protein: recombinant; tags: GST; dsDNA, one strand shown. In outline: as §1
GST-WRKY1(266-371), sequence (Q9SI37 266-371): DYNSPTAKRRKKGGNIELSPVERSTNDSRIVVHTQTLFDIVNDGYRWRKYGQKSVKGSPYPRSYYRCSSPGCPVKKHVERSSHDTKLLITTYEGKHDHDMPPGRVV

GST-NTL6(1-168), sequence (Q9SCK6 1-168): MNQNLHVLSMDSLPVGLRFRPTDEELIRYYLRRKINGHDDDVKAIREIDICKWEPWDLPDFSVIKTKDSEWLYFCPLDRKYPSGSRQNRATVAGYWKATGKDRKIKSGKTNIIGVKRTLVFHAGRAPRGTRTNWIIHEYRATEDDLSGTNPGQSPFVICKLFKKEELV

As for CTTACCCC, the binding signal with GST-ANAC092(1-176) was 0.192 E-score; in the assay with GST-NTL6(1-168), 0.322 E-score; with GST-ANAC019 NAC domain, 0.132 E-score; in the assay with GST-ANAC055(1-171), 0.191 E-score; with GST-ATAF1 NAC domain, 0.0855 E-score; in assay [1], 0.179 E-score. For the same sequence, the binding signal in the assay with GST-NAP(1-166) is 0.096 E-score; with GST-NST2(1-184), 0.175 E-score; with GST-NTL8 NAC domain, 0.405 E-score; in the assay with GST-SND1(1-203) it was 0.198 E-score; with GST-VND3 NAC domain, 0.101 E-score; in the assay with GST-VND7 NAC domain, 0.149 E-score. Besides, the binding signal in the assay with GST-WRKY1(266-371) was 0.0524 E-score.
Regarding AAATTGAC, the binding signal with GST-ANAC092(1-176) amounted to 0.173 E-score; with GST-NTL6(1-168) it was 0.156 E-score; in the assay with GST-ANAC019 NAC domain, 0.134 E-score; with GST-ANAC055(1-171) it was 0.213 E-score; with GST-ATAF1 NAC domain, 0.228 E-score; in assay [1] it was 0.139 E-score. The binding signal in the assay with GST-NAP(1-166) turned out to be 0.136 E-score; with GST-NST2(1-184), 0.194 E-score; with GST-NTL8 NAC domain it was 0.0641 E-score; with GST-SND1(1-203), 0.2 E-score; with GST-VND3 NAC domain, 0.228 E-score; with GST-VND7 NAC domain, 0.0875 E-score. In addition, in the assay with GST-WRKY1(266-371), the binding signal was determined as 0.45 E-score.
On to CACGAAAG, for which the binding signal in the assay with GST-ANAC092(1-176) came out at 0.407 E-score; with GST-NTL6(1-168) it was 0.109 E-score; with GST-ANAC019 NAC domain, 0.25 E-score; in the assay with GST-ANAC055(1-171), 0.216 E-score; with GST-ATAF1 NAC domain, 0.133 E-score; in [1] it was 0.411 E-score. The binding signal came out at 0.17 E-score in the assay with GST-NAP(1-166); 0.189 E-score with GST-NST2(1-184); 0.121 E-score with GST-NTL8 NAC domain; 0.184 E-score with GST-SND1(1-203); 0.191 E-score with GST-VND3 NAC domain; 0.132 E-score in the assay with GST-VND7 NAC domain. Moreover, the binding signal with GST-WRKY1(266-371) is 0.0838 E-score.
Regarding ACGTCAAA, the binding signal is 0.333 E-score with GST-ANAC092(1-176); 0.0817 E-score with GST-NTL6(1-168); 0.262 E-score in the assay with GST-ANAC019 NAC domain; 0.245 E-score with GST-ANAC055(1-171); 0.176 E-score in the assay with GST-ATAF1 NAC domain; 0.372 E-score in [1]. Moreover, the binding signal in the assay with GST-NAP(1-166) came to 0.194 E-score; in the assay with GST-NST2(1-184), 0.261 E-score; with GST-SND1(1-203), 0.361 E-score; with GST-VND3 NAC domain, 0.252 E-score; with GST-VND7 NAC domain, 0.25 E-score; in the assay with GST-WRKY1(266-371), 0.421 E-score.
Take CACGCAAG: the binding signal with GST-ANAC092(1-176) came to 0.481 E-score; with GST-NTL6(1-168) it was 0.0685 E-score; with GST-ANAC019 NAC domain it was 0.413 E-score; with GST-ANAC055(1-171), 0.354 E-score; with GST-ATAF1 NAC domain, 0.268 E-score; in assay [1], 0.484 E-score. Further, the binding signal in the assay with GST-NAP(1-166) came to 0.348 E-score; in the assay with GST-NST2(1-184), 0.358 E-score; in the assay with GST-NTL8 NAC domain, 0.155 E-score; with GST-SND1(1-203), 0.404 E-score; in the assay with GST-VND3 NAC domain, 0.415 E-score; with GST-VND7 NAC domain it was 0.367 E-score. In addition, the binding signal in the assay with GST-WRKY1(266-371) was determined as 0.0865 E-score.
Turning to GACGTAAC, the binding signal came to 0.354 E-score with GST-ANAC092(1-176); 0.088 E-score with GST-NTL6(1-168); 0.355 E-score with GST-ANAC019 NAC domain; 0.369 E-score with GST-ANAC055(1-171); 0.268 E-score with GST-ATAF1 NAC domain; 0.4 E-score in assay [1]. Moreover, the binding signal with GST-NAP(1-166) amounted to 0.409 E-score; in the assay with GST-NST2(1-184) it was 0.24 E-score; in the assay with GST-NTL8 NAC domain, 0.204 E-score; in the assay with GST-SND1(1-203), 0.392 E-score; in the assay with GST-VND3 NAC domain, 0.367 E-score; in the assay with GST-VND7 NAC domain it was 0.296 E-score. The binding signal with GST-WRKY1(266-371) turned out to be 0.152 E-score.
